Source: ChEMBL document CHEMBL3988442, “University of Dundee, Small-Polar-MMV Screening Library” (2021)
Out of some 69,000 compounds screened, about 30 (0.04%) showed an effect of 50% or more. This is one part of a sample in which strong results are shown more often than they occur.

Target: T1, Histidine--tRNA ligase (Trypanosoma cruzi (strain CL Brener)) (UniProt Q4DA54)
T1 sequence (whole entry): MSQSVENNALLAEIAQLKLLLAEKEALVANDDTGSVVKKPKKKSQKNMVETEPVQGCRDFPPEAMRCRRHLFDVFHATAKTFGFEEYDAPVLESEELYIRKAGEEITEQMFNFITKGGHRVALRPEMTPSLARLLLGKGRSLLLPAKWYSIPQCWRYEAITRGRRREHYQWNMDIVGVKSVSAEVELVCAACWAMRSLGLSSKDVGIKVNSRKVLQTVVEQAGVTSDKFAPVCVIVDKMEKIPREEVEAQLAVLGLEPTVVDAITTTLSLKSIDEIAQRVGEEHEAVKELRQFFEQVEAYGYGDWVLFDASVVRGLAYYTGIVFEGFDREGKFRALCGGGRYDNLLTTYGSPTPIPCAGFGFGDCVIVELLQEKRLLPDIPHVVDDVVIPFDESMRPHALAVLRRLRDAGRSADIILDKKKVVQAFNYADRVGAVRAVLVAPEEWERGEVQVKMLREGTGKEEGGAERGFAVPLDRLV
Assay: Trypanosoma cruzi histidyl tRNA synthetase (Tc-HisRS)
Assay type: functional
Design: scale not given: direction of the effect not stated beside the values
Conditions: 30 µM

First: CNc1nc2c(s1)C(c1cccc(Cl)c1Cl)CC(=O)N2 (stereo not given)
Second: CNc1nc2c(s1)C(c1c(Cl)cccc1Cl)CC(=O)N2 (stereo not given)
The Percent Effect of the first is higher: 34.8% for the first, 31.5% for the second.

First: Cc1ccc(CN2C[C@@H]3COC[C@]3(COc3ccc(C#N)cn3)C2)o1
Second: Cc1cccc(CN2CC[C@@H]3[C@@H](CO[C@H]3CNc3ncccn3)C2)n1
The Percent Effect of the first is lower: 4.39% for the first, 10.5% for the second.

Going from `O=C(CCc1ccccc1)N[C@H]1CC[C@@]2(CCC(=O)N2)CC1` to `CCC1=N[C@@]2(CC[C@@H]3CN(C(=O)NCc4ccccc4)C[C@@H]32)C(=O)N1C`, the Percent Effect falls from 9.71% to 3.83%.

Going from `O=C(c1ccco1)N1CCO[C@@H]2CN(Cc3nccs3)CC[C@@H]2C1` to `Cc1ncccc1NC(=O)[C@@H]1CCO[C@@H]2CCN(c3ccccc3)C[C@@H]21`, the Percent Effect rises from 2.21% to 7.26%.

First: CN(C)C(=O)[C@H]1C[C@H]2OCC[C@H]2N(Cc2ccc3ccccc3n2)C1
Second: CN(C)C(=O)[C@H]1C[C@@H]2CN(S(=O)(=O)c3ccccc3)C[C@H]1O2
The Percent Effect of the first is higher: 12.8% for the first, 5.91% for the second.

`O=C(N1CCOCC1)[C@@]12CCO[C@@H]1CCN(CC1CCCC1)C2` and `O=C1CC[C@@H]2[C@@H](CCN2C(=O)C2CCOCC2)N1CC1CC1` are the same in Percent Effect: 0% for the first, 0% for the second.

Going from `Cc1noc([C@@H]2C[C@H]3OCC[C@H]3N(Cc3cc(C)c(C)o3)C2)n1` to `CN(C)C(=O)COC[C@H]1CC[C@@H]2[C@@H](CCN2Cc2ccco2)O1`, the Percent Effect falls from 8.87% to 7.04%.

First: O=C1CC[C@H]2[C@H](CCN2C(=O)C2CCCO2)N1Cc1ccncc1 (stereo not given in full)
Second: Cc1nc(CO[C@H]2CN(C(=O)c3cccnc3)[C@@H]3COC[C@H]23)cs1
The Percent Effect of the first is lower: -3.83% for the first, -1.03% for the second.

Going from `O=C(NCc1ccco1)[C@H]1CC[C@@H]2[C@@H](CCN2C2CCC2)O1` to `O=C(NCc1ccccc1)[C@H]1C[C@@H]2CN(S(=O)(=O)C3CC3)C[C@H]1O2`, the Percent Effect falls from 8.54% to 6.01%.

First: COc1ccc(CN2CCN(C(=O)N(C)C)[C@@H]3CS(=O)(=O)C[C@@H]32)cc1F
Second: COC[C@H]1CNC(=O)[C@@H]2CCN(Cc3cccc(C)n3)CC[C@H]12
The Percent Effect of the first is lower: 3.06% for the first, 3.92% for the second.

Compared with `CO[C@H]1C[C@@H]2CN(C(=O)c3ccc(C)s3)C[C@@H]2C1`, `CC1=CC[C@@H]2CN(C(=O)c3ccc(-c4nnn(C)n4)cc3)C[C@@H]2C1` is lower in Percent Effect: 8.05% for the first, 0.8% for the second.

First: Cc1cc(=O)n(C)cc1NC(=O)Cc1cccc(F)c1
Second: Cc1cc(=O)n(C)cc1NC(=O)Cc1cc(F)ccc1F
The Percent Effect of the first is lower: 14.2% for the first, 57.9% for the second.

Going from `Cc1cc(=O)n(C)cc1NC(=O)Cc1ccc(C(F)(F)F)cc1` to `CCCn1cc(NC(=O)c2ccncc2)ccc1=O`, the Percent Effect rises from 14.2% to 38.3%.

`COc1cccc(C2CC(=O)Nc3nc(N4CCCCC4)sc32)c1OC` (stereo not given) and `COc1ccccc1C1CC(=O)Nc2nc(N3CCCCC3)sc21` (stereo not given) are the same in Percent Effect: 74.5% for the first, 74.5% for the second.

Going from `Nc1nc2c(s1)C(c1c(F)cccc1Cl)CC(=O)N2` (stereo not given) to `COc1cccc(C2CC(=O)Nc3nc(N)sc32)c1OC` (stereo not given), the Percent Effect rises from -3.73% to 70.7%.

First: CCOc1cccc(C2CC(=O)NCc3nc(N4CCCC4)sc32)c1 (stereo not given)
Second: COc1cccc(C2CC(=O)Nc3nc(N4CCOCC4)sc32)c1OC (stereo not given)
The Percent Effect of the first is lower: 9.84% for the first, 65.2% for the second.

First: CNc1nc2c(s1)C(c1cccc(F)c1F)CC(=O)N2 (stereo not given)
Second: CNc1nc2c(s1)C(c1ccccc1F)CC(=O)N2 (stereo not given)
The Percent Effect of the first is lower: 3.26% for the first, 14.9% for the second.

Going from `CNc1nc2c(s1)C(c1ccccc1Cl)CC(=O)N2` (stereo not given) to `O=C1CC(c2ccccc2Br)c2sc(N3CCOCC3)nc2N1` (stereo not given), the Percent Effect falls from 17.4% to 16.1%.

First: CC(C)Oc1ccccc1C1CC(=O)Nc2nc(N3CCOCC3)sc21 (stereo not given)
Second: O=C1CC(c2ccccc2C(F)(F)F)c2sc(N3CCOCC3)nc2N1 (stereo not given)
The Percent Effect of the first is lower: 1.24% for the first, 33.5% for the second.

Going from `COCCN1C[C@H]2CC[C@@H]1CN(C(=O)CCc1c(C)nn(C)c1C)C2` to `CCc1nccn1CC(=O)N1C[C@H]2CC[C@@H]1CN(c1ncccn1)C2`, the Percent Effect falls from 13.1% to 5.46%.

Going from `Cc1ccc2nc(C(=O)N3CCCC[C@]4(C)NC(=O)CCC[C@H]34)cn2c1` to `O=C(O)[C@]12CCCN(CC3CCOC3)C[C@H]1CN(c1ncccn1)C2` (stereo not given in full), the Percent Effect falls from 2.24% to -2.21%.

Compared with `CCN(CC)CCNC(=O)CCc1c(C)nn(-c2ccccc2Br)c1C`, `CCN(CC)CCNC(=O)CCc1c(C)nn(-c2ccccc2Cl)c1C` is lower in Percent Effect: 61.4% for the first, 0% for the second.

First: CCN(CC)CCNC(=O)CCc1c(C)nn(-c2ccc(Cl)cc2)c1C
Second: CCCn1cc(NC(=O)c2ccc(S(=O)(=O)CC)cc2)ccc1=O
The Percent Effect of the first is lower: 2.27% for the first, 35% for the second.

Going from `CNC(=O)[C@@]12CCC3(CCN(C(=O)COC)CC3)[C@@H]1CN(S(C)(=O)=O)C2` to `O=C(CSc1nc2nncc-2c(O)n1-c1ccccc1)N1CCOCC1`, the Percent Effect rises from 3.74% to 7.22%.

Going from `CCCn1cc(NC(=O)c2ccc(S(C)(=O)=O)cc2)ccc1=O` to `O=C1[C@H]2CN(c3cnccn3)C[C@H]2CN1CC1CC1`, the Percent Effect falls from 56.7% to 7.22%.
